Reference: PubChem BioAssay AID1159580 (chemical genetic matrix, 2015)
The whole screen tested about 5,500 compounds, of which about 2,000 (36%) were called active. Roughly 18% stayed inconclusive and do not appear here. Rule as the data show it: active = normalized growth mostly below about 0.91 (no sharp cut-off); inconclusive = no clear call, values can overlap the other calls; inactive = mostly above about 0.92. Some of the results follow.

Assay: chemical genetic growth profiling, strain panel (AID 1159580);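 also: tested at 20 µM; growth read once vehicle control cultures reached saturation at 30 °C; 1 = growth at the plate median or of vehicle wells; lower values mean less growth of the strain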
Conditions: S. cerevisiae deletion strains, growth OD

Measured: normalized growth

Cc1c(O)c(O)cc2c1CC=C1[C@@]2(C)CC[C@@]2(C)C3C[C@](C)(C(=O)O)CC[C@]3(C)CC[C@]12C (some centres not stated)
inactive: locus YJR043C, strain POL32, hits give low values 0.914 | locus YJR066W, strain TOR1, hits give low values 0.901 | locus YKL009W, strain mrt4, hits give low values 0.986 | locus YLR058C, strain SHM2, hits give low values 0.894 | locus YLR102C, strain apc9, hits give low values 0.984 | locus YLR262C, strain YPT6, hits give low values 0.609 | locus YLR268W, strain sec22, hits give low values 0.891 | locus YLR342W, strain FKS1 (second series), hits give low values 0.868 | locus YLR371W, strain rom2, hits give low values 0.912 | locus YML016C, strain PPZ1, hits give low values 0.927 | locus YML032C, strain rad52, hits give low values 0.96 | locus YML124C, strain tub3, hits give low values 0.971 | locus YMR078C, strain ctf18, hits give low values 0.984 | locus YMR223W, strain ubp8, hits give low values 0.906 | locus YMR307W, strain GAS1, hits give low values 0.782 | locus YNL067W, strain RPL9B, hits give low values 0.918 | locus YNL183C, strain NPR1, hits give low values 0.837 | locus YNL233W, strain BNI4, hits give low values 0.873 | locus YNL250W, strain rad50, hits give low values 0.972 | locus YNL271C, strain bni1, hits give low values 0.991 | locus YNL298W, strain CLA4, hits give low values 1.01 | locus YNL322C, strain KRE1 (second series), hits give low values 0.935 | locus YNL322C, strain KRE1, hits give low values 0.937 | locus YNR052C, strain pop2, hits give low values 0.977 | locus YOL012C, strain htz1 0.648 | locus YOL147C, strain pex11, hits give low values 0.976 | locus YOR061W, strain CKA2, hits give low values 0.934 | locus YOR069W, strain VPS5, hits give low values 0.945 | locus YOR136W, strain idh2, hits give low values 1 | locus YOR144C, strain elg1, hits give low values 0.977 | locus YOR231W, strain MKK1, hits give low values 0.917 | locus YOR316C, strain cot1, hits give low values 0.981 | locus YPL241C, strain CIN2, hits give low values 0.96 | locus YPL256C, strain CLN2, hits give low values 0.856 | locus YPR119W, strain clb2, hits give low values 0.979 | locus YPR141C, strain kar3, hits give low values 0.956 | locus YPR163C, strain tif3, hits give low values 0.924 | locus YPR167C, strain met16, hits give low values 0.948 | strain wtn01, hits give low values 0.93
active: locus YKL068W, hits give low values 0.941 | locus YKL085W, strain MDH1 (second series), hits give low values 0.919 | locus YKL085W, strain MDH1, hits give low values 0.919 | locus YKL160W, strain elf1, hits give low values 0.386 | locus YKR001C, strain vps1, hits give low values 0.728 | locus YKR026C, strain gcn3, hits give low values 0.804 | locus YKR091W, strain srl3, hits give low values 0.8 | locus YLL001W, strain dnm1, hits give low values 0.617 | locus YLL026W, hits give low values 0.496 | locus YLL041C, strain sdh2, hits give low values 0.645 | locus YLR027C, strain aat2, hits give low values 0.433 | locus YLR039C, strain RIC1, hits give low values 0.616 | locus YLR113W, strain HOG1, hits give low values 0.651 | locus YLR221C, strain rsa3, hits give low values 0.4 | locus YLR258W, strain gsy2, hits give low values 0.398 | locus YLR262C, strain YPT6 (second series), hits give low values 0.186 | locus YLR320W, strain mms22, hits give low values 0.221 | locus YLR330W, strain CHS5, hits give low values 0.877 | locus YLR342W, strain FKS1, hits give low values 0.561 | locus YLR357W, strain rsc2, hits give low values 0.657 | locus YLR370C, strain arc18, hits give low values 0.63 | locus YLR384C, strain iki3, hits give low values 0.885 | locus YLR418C, strain cdc73, hits give low values 0.645 | locus YML120C, strain ndi1, hits give low values 0.568 | locus YMR058W, strain fet3, hits give low values 0.0953 | locus YMR125W, strain sto1, hits give low values 0.483 | locus YMR129W, hits give low values 0.764 | locus YMR205C, strain PFK2, hits give low values 0.364 | locus YMR231W, strain pep5, hits give low values 0.361 | locus YNL071W, strain lat1, hits give low values 0.0934 | locus YNL209W, strain ssb2, hits give low values 0.376 | locus YNL248C, strain rpa49, hits give low values 0.741 | locus YNL307C, strain MCK1, hits give low values 0.822 | locus YNR049C, strain mso1, hits give low values 0.72 | locus YOR001W, strain rrp6, hits give low values 0.683 | locus YOR070C, strain gyp1, hits give low values 0.393 | locus YOR080W, strain dia2, hits give low values 0.697 | locus YOR083W, strain WHI5, hits give low values 0.656 | locus YOR106W, strain vam3, hits give low values 0.331 | locus YOR184W, strain ser1, hits give low values 0.812 | locus YOR265W, strain rbl2, hits give low values 0.479 | locus YOR270C, strain vph1, hits give low values 0.273 | locus YOR290C, strain snf2, hits give low values 0.434 | locus YPL051W, strain arl3, hits give low values 0.248 | locus YPL055C, strain LGE1, hits give low values 0.755 | locus YPL078C, strain atp4, hits give low values 0.62 | locus YPL106C, strain sse1, hits give low values 0.507 | locus YPL240C, strain hsp82, hits give low values 0.417
